Experimental data from PubChem BioAssay (NCATS).
Inconclusive results are not listed. A call without a number means that no potency is given here. Activity calls are given as the source filed them. The call rests on the fitted dose curve; in most records, active means well fitted cell-killing curve with a large enough effect; inconclusive means small, poorly fitted or top-dose-only effect, or effect the other way; inactive means no such curve, though single readings can be large or run the other way.

How the values were obtained:
[1] = Quantitative High-Throughput drug screen in 47 multiple myeloma cell lines against the NCATS MIPE library collection: MM1R_ATCC cell viability assay (AID 1918981); further: nearly all actives have a fitted effect of over 35% in size
How it was run: (§1)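 Cells were exposed to library compounds for 48 hours, after which ATP was measured by CellTiter-Glo. Signal was taken as median relative luminescence units.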

[2] = Quantitative High-Throughput drug screen in 47 multiple myeloma cell lines against the NCATS MIPE library collection: LP1_DSMZ cell viability assay (AID 1918982); further: nearly all actives have a fitted effect of over 35% in size
How it was run: as §1

[3] = Quantitative High-Throughput drug screen in 47 multiple myeloma cell lines against the NCATS MIPE library collection: KMS28PE_JCRB cell viability assay (AID 1918983); further: nearly all actives have a fitted effect of over 35% in size
How it was run: as §1

[4] = Quantitative High-Throughput drug screen in 47 multiple myeloma cell lines against the NCATS MIPE library collection: OCIMY5_PLB cell viability assay (AID 1918988); further: nearly all actives have a fitted effect of over 65% in size
How it was run: as §1

[5] = Quantitative High-Throughput drug screen in 47 multiple myeloma cell lines against the NCATS MIPE library collection: KMS34_JCRB cell viability assay (AID 1918985); further: nearly all actives have a fitted effect of over 40% in size
How it was run: as §1

[6] = Quantitative High-Throughput drug screen in 47 multiple myeloma cell lines against the NCATS MIPE library collection: OCIMY7_PLB cell viability assay (AID 1918987); further: nearly all actives have a fitted effect of over 65% in size
How it was run: as §1

[7] = Quantitative High-Throughput drug screen in 47 multiple myeloma cell lines against the NCATS MIPE library collection: OPM1_PLB cell viability assay (AID 1918989); further: nearly all actives have a fitted effect of over 40% in size
How it was run: as §1

[8] = Quantitative High-Throughput drug screen in 47 multiple myeloma cell lines against the NCATS MIPE library collection: L363_DSMZ cell viability assay (AID 1918984); further: nearly all actives have a fitted effect of over 40% in size
How it was run: as §1
Potency means the concentration at half of the fitted maximal effect.

With `CC(C)(C)OC(=O)CN(Cc1ccc(Cl)cc1)Cc1ccc([N+](=O)[O-])s1` as the compound, how does the Potency [1] read?
The Potency was “inactive”.

What about the Potency [2] of the same compound?
Its Potency is 18.7 µM (active).

What about the Potency [3] of the same compound?
Its Potency is 20.9 µM (active).

And the Potency [4]?
The Potency was 18.7 µM (active).

Which Potency [1] does the source give for `Cc1cc(C=c2sc3nc4ccccc4n3c2=O)c(C)n1-c1ccccc1` here?
The Potency was 7.43 µM (active).

What about the Potency [2] of the same compound?
The Potency was “inactive”.

And the Potency [5]?
The Potency was 14.8 µM (active).

What about the Potency [4] of the same compound?
The Potency was 4.69 µM (active).

What does the source list for `CCN(CC)CCCC(C)Nc1nc(C)cc(Nc2ccc3nc(C)cc(N)c3c2)n1` (stereo not drawn)?
Potency [2]: inactive; Potency [3]: inactive; Potency [5]: inactive; Potency [6]: 8.33 µM (active)

Which results are given for `NS(=O)(=O)c1cc2c(cc1Cl)NC=NS2(=O)=O`?
Potency [1]: inactive; Potency [2]: inactive; Potency [3]: inactive; Potency [5]: inactive; Potency [6]: inactive; Potency [4]: inactive

Which Potency [1] does the source give for `COc1cc(Oc2ccnc3cc(OC)c(OC)cc23)ccc1NC(=O)NC(C)c1nccs1` (stereo not drawn) here?
Its Potency is 18.7 µM (active).

What about the Potency [4] of the same compound?
The Potency was 16.6 µM (active).

And the Potency [7]?
Its Potency is 20.9 µM (active).

Which Potency [2] does the source give for `Nc1nc2c(ncn2COCCO)c(=O)[nH]1` here?
Its Potency is “inactive”.

What about the Potency [3] of the same compound?
Its Potency is “inactive”.

What about the Potency [8] of the same compound?
Its Potency is “inactive”.

And the Potency [5]?
Its Potency is “inactive”.

And the Potency [4]?
The Potency was “inactive”.

And the Potency [7]?
Its Potency is “inactive”.

What does the source list for `O=c1n(CCCN2CCN(c3cccc(Cl)c3)CC2)nc2ccccn12`?
Potency [1]: inactive; Potency [2]: inactive; Potency [3]: inactive; Potency [5]: inactive; Potency [7]: inactive

Which Potency [1] does the source give for `CCOc1cc(C(=O)Nc2ccc(Cl)c(-c3nc4ccccc4[nH]3)c2)cc(OCC)c1OCC` here?
Its Potency is 13.2 µM (active).

And the Potency [2]?
The Potency was 14.8 µM (active).

And the Potency [3]?
The Potency was “inactive”.

What about the Potency [5] of the same compound?
The Potency was “inactive”.

And the Potency [6]?
Its Potency is 0.418 µM (active).

Which results are given for `CN(C(=O)c1ccc(F)cc1C(F)(F)F)C1CCN(c2nnc(-c3ccnn3C)c3ccccc23)CC1`?
Potency [6]: 0.372 µM (active); Potency [7]: inactive

With `OCCC#Cc1nc(-c2ccc(F)cc2)c(-c2ccncc2)n1CCCc1ccccc1` as the compound, how does the Potency [1] read?
Its Potency is “inactive”.

What about the Potency [3] of the same compound?
Its Potency is “inactive”.

And the Potency [8]?
The Potency was 5.26 µM (active).

And the Potency [6]?
Its Potency is 5.26 µM (active).

And the Potency [7]?
The Potency was 18.7 µM (active).

For `Cc1cccc(-c2[nH]c(C(C)(C)C)nc2-c2ccc3nccnc3c2)n1`, which Potency [1] is on record?
Its Potency is 20.9 µM (active).

Which Potency [1] does the source give for `COc1ccc([C@@H]2CC(=O)c3c(O)cc(O[C@@H]4O[C@H](CO[C@@H]5O[C@@H](C)[C@H](O)[C@@H](O)[C@@H]5O)[C@@H](O)[C@H](O)[C@@H]4O)cc3O2)cc1O` here?
Its Potency is “inactive”.

And the Potency [2]?
The Potency was “inactive”.

And the Potency [3]?
The Potency was “inactive”.

And the Potency [5]?
Its Potency is “inactive”.

What about the Potency [6] of the same compound?
Its Potency is 6.62 µM (active).

And the Potency [4]?
The Potency was 13.2 µM (active).

And the Potency [7]?
The Potency was “inactive”.

With `O=C(C=Cc1ccc(/C=C/C(=O)Nc2ccc(C3=NCCN3)cc2)cc1)Nc1ccc(C2=NCCN2)cc1` as the compound, how does the Potency [2] read?
Its Potency is “inactive”.

And the Potency [5]?
Its Potency is “inactive”.

Which Potency [1] does the source give for `O=C1CCc2cc(OCCCCc3nnnn3C3CCCCC3)ccc2N1` here?
Its Potency is “inactive”.

What about the Potency [2] of the same compound?
The Potency was “inactive”.

And the Potency [3]?
The Potency was “inactive”.

What about the Potency [7] of the same compound?
Its Potency is “inactive”.
